Assay results taken from article PMC10726135, “HNF4α isoforms regulate the circadian balance between carbohydrate and lipid metabolism in the liver”.
The full ranking holds about 18,000 sequences; the median of “log2 normalized intensity” is about 0.39, and the highest 2% start at about 6.6. The list comes from a sample in which the highest values are over-represented; it also holds similar and randomly drawn sequences.

These sequences were tested against T1, HNF4alpha2 (COS-7 nuclear extract) (Homo sapiens, UniProt P41235 1-474) (assay: protein-binding microarray; COS-7 nuclear extract on double-stranded Agilent 4x180k PBM; binding buffer, salt, pH and temperature not given in the material; high values mean tight binding). Conditions: chain copies: 2; label: 3' end of strand 1 on the slide; dsDNA, one strand shown.
T1 sequence: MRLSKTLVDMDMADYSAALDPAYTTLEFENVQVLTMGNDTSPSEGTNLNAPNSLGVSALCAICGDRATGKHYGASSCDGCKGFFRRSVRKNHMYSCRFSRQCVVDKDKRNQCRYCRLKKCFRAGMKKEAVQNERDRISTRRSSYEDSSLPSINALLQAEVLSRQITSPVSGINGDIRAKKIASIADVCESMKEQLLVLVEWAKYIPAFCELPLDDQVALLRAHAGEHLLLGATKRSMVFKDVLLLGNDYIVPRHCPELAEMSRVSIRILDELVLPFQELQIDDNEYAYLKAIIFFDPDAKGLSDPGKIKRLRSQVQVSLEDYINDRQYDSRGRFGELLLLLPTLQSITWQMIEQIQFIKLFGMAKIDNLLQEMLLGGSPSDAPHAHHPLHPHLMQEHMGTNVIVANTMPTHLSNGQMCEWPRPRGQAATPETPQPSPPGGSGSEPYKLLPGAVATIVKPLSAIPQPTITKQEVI
Summary of the method: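 Using CaPO4, COS-7 cells were transiently transfected with a human HNF4α isoform expression vector, and their nuclear extracts were applied to a custom Agilent SurePrint G3 4x180k double-stranded oligonucleotide array (~60 nt; ~44,000 test sequences in quadruplicate). Bound HNF4α was imaged at 2-µm resolution with an Agilent G2565CA scanner. Agilent software supplied the background-corrected, normalized gProcessedSignal that serves as the binding signal.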

Sequence	binding signal [log2 normalized intensity]
CAAACGAGACTTTGGACTTTGGACTTGGGAGCCTAGGGAGATTAGAGTATCGGTCGA	10.5
GTAACCTTTGCCCCCCAAGTTGAAGCCATCGCCTAGGGAGATTAGAGTATCGGTCGA	5.16
ACACAAACTATGACCTTTGAAACTTACATTGCCTAGGGAGATTAGAGTATCGGTCGA	5.64
GGCCTTTGGACCCAGACTGAATCACACTACGCCTAGGGAGATTAGAGTATCGGTCGA	3.76
TAAGATTCTGGTCAAAGGTCAATGAAGCTCGCCTAGGGAGATTAGAGTATCGGTCGA	5.93
TCAGCCTTAACTCAAAAGGCCAAAGTCCAAGCCTAGGGAGATTAGAGTATCGGTCGA	8.38
CTCCTGACCTTTGGACTTGATAGAGTTTAAGCCTAGGGAGATTAGAGTATCGGTCGA	7.57
CTCCTCCCTCAGGGATCTTTGCACTTGATGGCCTAGGGAGATTAGAGTATCGGTCGA	1.32
CTATGTCAGGCCATTTCACCTTTGCCCTGTGCCTAGGGAGATTAGAGTATCGGTCGA	6.82
CTCTCAACTCAGTGAGGGCTATTGACAAAGGCCTAGGGAGATTAGAGTATCGGTCGA	-0.637
ATGGGATGACCTTTGAGCAATAGGAAATGGGCCTAGGGAGATTAGAGTATCGGTCGA	4.18
TGGGTTCAAAGGTCAGAAAAAGCTGACGCCGCCTAGGGAGATTAGAGTATCGGTCGA	6.84
AGTTATATCTTACCTCCTTCTCCCCCATGCGCCTAGGGAGATTAGAGTATCGGTCGA	4.87
TCTTTTCTAAGATATTTGCATAGGCATTGTGCCTAGGGAGATTAGAGTATCGGTCGA	1.94
GACTTTGAACTTCATGTGTGGTGCAGATTCGCCTAGGGAGATTAGAGTATCGGTCGA	1.97
TTAGCAGATAAATCTAGGCCTAGGCATTGAGCCTAGGGAGATTAGAGTATCGGTCGA	-0.468
TCAGGAGCCCCACAGAGCAAAGGTCATGCAGCCTAGGGAGATTAGAGTATCGGTCGA	5.38
GGGTCATGCTGGTCTCCTTGCCCCACCCCCGCCTAGGGAGATTAGAGTATCGGTCGA	5.55
GACTTTGGTTGGATTTCTTGGCTTCTCTTGGCCTAGGGAGATTAGAGTATCGGTCGA	1.04
ACCTTGTGCAGTATCCCAGGGACTTACTCAGCCTAGGGAGATTAGAGTATCGGTCGA	-0.811
AAGAAGAGCTCAGTCACAGCAGTGGACTTTGCCTAGGGAGATTAGAGTATCGGTCGA	6.61
GAGAAGTGAACTTTGCCCTCTCTTTCTGGAGCCTAGGGAGATTAGAGTATCGGTCGA	7.55

Sequence	binding signal [log2 normalized intensity]
GCTGTGTCCCACAGGGAAAGTATGGGTCAGGCCTAGGGAGATTAGAGTATCGGTCGA	1.12
TGGACTTTGGAATTAAGGAGATTTGGCTTTGCCTAGGGAGATTAGAGTATCGGTCGA	4.84
TCCAGCATTCTTTTCCCCATACCAGGCAGTGCCTAGGGAGATTAGAGTATCGGTCGA	2.37
GGAGAAGTTTTATGGCAGGGTCGGAATGTCGCCTAGGGAGATTAGAGTATCGGTCGA	1.55
AATCGACCTTTAGCACCGTAAGAGAGTATTGCCTAGGGAGATTAGAGTATCGGTCGA	3.82
GCTAGGTGGCGGGCTGGCTCAGGACAGGTGGCCTAGGGAGATTAGAGTATCGGTCGA	0.0816
TTGATATTTATCAAGATGAACTTTGACCCAGCCTAGGGAGATTAGAGTATCGGTCGA	10.8
CAAAGTTCAAGGTCCAGCCTACCCACCCACGCCTAGGGAGATTAGAGTATCGGTCGA	4.66
AGCCCCACAGAGCAAAGGTCATGCATAGAAGCCTAGGGAGATTAGAGTATCGGTCGA	4.52
AAGAGATAAAAGAGAAGATAATGGATTGGGGCCTAGGGAGATTAGAGTATCGGTCGA	-0.492
AAGAGTCAAAGGGCAAAGGAATAAAATAGCGCCTAGGGAGATTAGAGTATCGGTCGA	-0.272
TTCACCCCATTTTGTCCCTCCCTGCAGCTGGCCTAGGGAGATTAGAGTATCGGTCGA	4.07
GCAGTTCCTGATCTTTGACCTGGAGCATGAGCCTAGGGAGATTAGAGTATCGGTCGA	4.61
TCTGAAGATAAATGCCTTAGCTGTGACCATGCCTAGGGAGATTAGAGTATCGGTCGA	0.619
ACCTTTGCCCTGGATCTTGAAGCAGAAAACGCCTAGGGAGATTAGAGTATCGGTCGA	1.58
CACCCCCATCTATGCACTCTCACCTTGGGGGCCTAGGGAGATTAGAGTATCGGTCGA	0.591
GGGGACCTTTGGCCTTTACCTGTTACTTATGCCTAGGGAGATTAGAGTATCGGTCGA	3.57
AGCAGCCTCAGTGGCTCACAAATGGAGTTTGCCTAGGGAGATTAGAGTATCGGTCGA	0.801
TATGACCAGTGTGTTGTGCTGACCTCCTGTGCCTAGGGAGATTAGAGTATCGGTCGA	3.19
GCCACCCCCGTTAATTTCTAACCAATGCAGGCCTAGGGAGATTAGAGTATCGGTCGA	0.623
GGAGCCCCCTGGGGGAGGTTTCCTGCTGTCGCCTAGGGAGATTAGAGTATCGGTCGA	-0.946
GCCCTTCCCCCCTCTGCAGCCTTACCCAGTGCCTAGGGAGATTAGAGTATCGGTCGA	4.59

Sequence	binding signal [log2 normalized intensity]
GGCTAGGGCAAAGATCAAACATACAGTAAAGCCTAGGGAGATTAGAGTATCGGTCGA	1.77
CTTCAAAGGAGTGGAGGAAGGAAGAAGTGTGCCTAGGGAGATTAGAGTATCGGTCGA	0.537
TGATTTGTATGATCTTGGGTATATCCTTTAGCCTAGGGAGATTAGAGTATCGGTCGA	1.54
GGCAGGGCCAGATAAAGCAGGTTGTACCTTGCCTAGGGAGATTAGAGTATCGGTCGA	2.4
CTGGACTTTCCTTTGTTGGGAGACTTTTTAGCCTAGGGAGATTAGAGTATCGGTCGA	1.63
CCCACGTACATTGCACCCTCCAGGAGCCCCGCCTAGGGAGATTAGAGTATCGGTCGA	2.07
GCTTATGCATGGGAGATCTTCAGTAAGAGGGCCTAGGGAGATTAGAGTATCGGTCGA	-0.283
TTCCCTTGGAATGCCAGATGACCTTTGCCCGCCTAGGGAGATTAGAGTATCGGTCGA	9.88
CTATCACTGTCTAGCTGTGTAACCCTGGACGCCTAGGGAGATTAGAGTATCGGTCGA	1.48
ACTCAGGCATTCTGACCTTTGTCTCCAGGCGCCTAGGGAGATTAGAGTATCGGTCGA	5.69
AACAAAAAGGGCAAAGGTCAGCTCATTCCCGCCTAGGGAGATTAGAGTATCGGTCGA	6.63
TTTATGACCTTTGACTGCAGAAGATAAGAAGCCTAGGGAGATTAGAGTATCGGTCGA	3.94
AGATCTCAGTTGGTCCAAGGTACATGTCTCGCCTAGGGAGATTAGAGTATCGGTCGA	2.34
GGACTGTGACCCCACCTCTCAGACAGAGCTGCCTAGGGAGATTAGAGTATCGGTCGA	2.75
AAGCACATACTTCTTCCTGTTTGACCTTCGGCCTAGGGAGATTAGAGTATCGGTCGA	5.02
GCAGTGGGACAAAGGTCACAGGAAAGGGACGCCTAGGGAGATTAGAGTATCGGTCGA	4.13
CAAAGTCCGCTTGCCTGAGGGTCATGACTAGCCTAGGGAGATTAGAGTATCGGTCGA	2.26
GCCACGGTCAGCAATGTGGACTTTGTCCTGGCCTAGGGAGATTAGAGTATCGGTCGA	9.67
GAGGGATTTTCAGTATACTGACTTATCAGGGCCTAGGGAGATTAGAGTATCGGTCGA	0.535
TTTGAACACCTCTTCTTTCTTCTCTGGTACGCCTAGGGAGATTAGAGTATCGGTCGA	1.58
TAATTCTTCTTTGAAAGTTTGGTGGACTTTGCCTAGGGAGATTAGAGTATCGGTCGA	6.32
TGCTAGAGTACTTGGACTTTAACCTTTAGAGCCTAGGGAGATTAGAGTATCGGTCGA	9.24

Sequence	binding signal [log2 normalized intensity]
ATTTGGACTTTTACTCTTAGAGATAATGGGGCCTAGGGAGATTAGAGTATCGGTCGA	2.13
AGCCTTATTCTTTGATCTCTTATCACCCTGGCCTAGGGAGATTAGAGTATCGGTCGA	1.86
GGACTTTGAACCTTGGGTCTGTAATCTCACGCCTAGGGAGATTAGAGTATCGGTCGA	7.11
GCTGTGCCGAGCCTGCAGGTGAATGGAAACGCCTAGGGAGATTAGAGTATCGGTCGA	-0.549
TTCAAAGGACAGACTTTGGACCTGGCCCTCGCCTAGGGAGATTAGAGTATCGGTCGA	5.66
AGAAGCCACTGCGACCTTTGCCCTCCCTAAGCCTAGGGAGATTAGAGTATCGGTCGA	7.38
CCATCAGTGGACTTTGACCTTGTTTTCAATGCCTAGGGAGATTAGAGTATCGGTCGA	9.03
GGCCTTGGGCCACCTGAGACAGTTTATGCCGCCTAGGGAGATTAGAGTATCGGTCGA	-0.994
AATGATTGCATAATCTGGCTCCAAAGTCTAGCCTAGGGAGATTAGAGTATCGGTCGA	2.2
CAGTTTGACCTTTGCATTCTTACCCAAGCCGCCTAGGGAGATTAGAGTATCGGTCGA	4.4
ACCACTTTGAAATAGTGACCTCTGCTGGCCGCCTAGGGAGATTAGAGTATCGGTCGA	2.65
CCCTTTGACCTCTGCTTCCTGCTACAGAGCGCCTAGGGAGATTAGAGTATCGGTCGA	1.87
TTTGGACTTTGGACTTGGGACTTTCGAGTTGCCTAGGGAGATTAGAGTATCGGTCGA	7.8
TCCTCTTATCTTCAGGTTTGCTAATATCTGGCCTAGGGAGATTAGAGTATCGGTCGA	1.35
CAACTGACATCTGGAAATGTTTGTAGGGACGCCTAGGGAGATTAGAGTATCGGTCGA	0.308
TGCAGCAAAACTTTAGGACTTTGAACCTTGGCCTAGGGAGATTAGAGTATCGGTCGA	8.63
ACACTGCCATTTAAAAGTTTCCCTTGATCAGCCTAGGGAGATTAGAGTATCGGTCGA	0.876
AGAACAAACAATGGTTTGGGACAAAGTTTGGCCTAGGGAGATTAGAGTATCGGTCGA	0.489
TTTGCTCCAGTTCCCAATAATTTCCTTATCGCCTAGGGAGATTAGAGTATCGGTCGA	-0.628
CTTGGCTGTGCTGCCCTTTGCCCTTTGGGAGCCTAGGGAGATTAGAGTATCGGTCGA	7.11
